These results are taken from PubChem BioAssay (NCATS).

Records with an inconclusive call do not appear. Active and inactive are the calls of the source. Unless noted, how the calls were made is not given here.

Assay [1] in a line: qHTS profiling of the MIPE4 collection as inhibitors of Plasmodium falciparum (3D7) proliferation (AID 743344).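 Further: scaled between DMSO vehicle wells and 0.29 µM artemisinin as full inhibition.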 Particulars: P. falciparum 3D7 in erythrocytes, SYBR Green DNA fluorescence, 72 h; at 28.5 µM unless noted. Summed up: (§1)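 Erythrocytes infected with P. falciparum (0.3% parasitemia, 2.5% hematocrit) incubated with compounds 72 h at 37 C, 5% CO2. Lysis with saponin/Triton buffer containing SYBR Green I, overnight at room temperature in the dark; DNA fluorescence (485/535 nm) normalised to 0.29 uM artemisinin and DMSO.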

Assay [2] can be described thus: qHTS profiling of the MIPE4 collection as inhibitors of Plasmodium falciparum (DD2) proliferation (AID 743345). The following applies: P. falciparum Dd2 in erythrocytes, SYBR Green DNA, 72 h; at 28.5 µM unless noted. The essentials: as §1
A short description of assay [3]: qHTS profiling of the MIPE4 collection as inhibitors of Plasmodium falciparum (DD2) proliferation (Rep 2) (AID 743346). Particulars: P. falciparum Dd2 in erythrocytes, SYBR Green DNA, 72 h; at 28.5 µM unless noted. The essentials:
as §1

A short description of assay [4]: qHTS profiling of the MIPE4 collection as inhibitors of Plasmodium falciparum (HB3) proliferation (AID 743347).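 Further: plate controls were DMSO vehicle wells for no effect and artemisinin wells for full effect.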 The following applies: P. falciparum HB3 in erythrocytes, SYBR Green DNA, 72 h; at 28.5 µM unless noted. The essentials: as §1
A short description of assay [5]: High-throughput drug toxicity screening in the BPDCN cell line Gen2.2 (AID 1224824). The following applies: Gen2.2 BPDCN cells; at 45.8 µM (top of the series) unless noted. Summed up: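 Gen2.2 cells (500/well) in phenol red-free RPMI with 10% FBS were exposed to compounds for 48 h at 37 °C, 5% CO2. Viability was read by CellTiter-Glo luminescence and normalized to DMSO (100%) and 9.2 uM bortezomib (0%).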

Assay [6] in a line: qHTS assay for measurement of the activity of small molecule inhibitors on Zika virus induced Caspase-3 activity in human iPSC derived neural progenitor cells (hNPCs) (AID 1224857; active means well fitted curve in the direction sought with a large enough effect; an effect the other way counts as inactive or inconclusive; further: nearly all actives have a fitted effect of over 65% in size; further: potency means the concentration at half of the fitted maximal effect). Summed up:
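After overnight (16–20 h) culture at 350 cells/well, hNPCs get compound, then ZIKV 2 FFU/cell one hour later. Six hours on, Caspase-Glo 3/7 is added and luminescence measured.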

The nature of assay [7]: qHTS assay for measurement of the activity of small molecule inhibitors on Zika virus induced Caspase-3 activity in human astrocytoma cells (AID 1224859; active means well fitted curve in the direction sought with a large enough effect; an effect the other way counts as inactive or inconclusive;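 further: plate controls were ZIKV-infected untreated cells for no effect and uninfected cells for full effect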). The essentials: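 Inhibition of Zika-induced caspase-3/7 activity: SNB-19 cells, 1 h compound pretreatment, ZIKV 2 FFU/cell for 6 h at 37 C, Caspase-Glo luminescence read-out.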
Assay [8] is described as follows: qHTS Screen of the MIPE 4.0 Collection Against Ewings Sarcoma (RDES) (AID 1259252; active means well fitted curve in the direction sought with a large enough effect; an effect the other way counts as inactive or inconclusive; further: potency means the concentration at half of the fitted maximal effect; nearly all actives have a fitted effect of over 35% in size). Summed up: (§2)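 After a 4 h attachment period in RPMI/5% FBS, cells were pin-dosed with test compounds; DMSO served as negative and 9.2 uM bortezomib (final) as positive control. Luminescent CellTiter-Glo signal at 48 h defined viability.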
A short description of assay [9]: qHTS Screen of the MIPE 4.0 Collection Against Ewings Sarcoma (TC71) (AID 1259253; active means well fitted curve in the direction sought with a large enough effect; an effect the other way counts as inactive or inconclusive; further: nearly all actives have a fitted effect of over 40% in size; further: potency means the concentration at half of the fitted maximal effect). Summed up: as §2
The nature of assay [10]: qHTS Screen of the MIPE 4.0 Collection Against Ewings Sarcoma (EW8) (AID 1259255; active means well fitted curve in the direction sought with a large enough effect; an effect the other way counts as inactive or inconclusive; further: nearly all actives have a fitted effect of over 35% in size; further: potency means the concentration at half of the fitted maximal effect;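 on viability: 100% = DMSO-treated cells and 0% = medium-only wells without cells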). The essentials:
as §2

The nature of assay [11]: qHTS Screen of the MIPE 4.0 Collection Against Ewings Sarcoma (TC32) (AID 1259256; active means well fitted curve in the direction sought with a large enough effect; an effect the other way counts as inactive or inconclusive; further: potency means the concentration at half of the fitted maximal effect; nearly all actives have a fitted effect of over 45% in size). The essentials: as §2
Assay [12] is described as follows: qHTS assay to identify small molecule inhibitors of chordoma cells - UCH-2 (AID 1259356; active means well fitted curve in the direction sought with a large enough effect; an effect the other way counts as inactive or inconclusive; further: on the % scale 0 is the no-effect control and ±100 the full control effect).
Assay [13] is described as follows: qHTS profiling for inhibitors of Plasmodium falciparum (3D7) proliferation (AID 743322).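 Further: infected erythrocytes exposed to compound for 72 h before lysis; 100% = DMSO vehicle wells and 0% = 0.29 µM artemisinin.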 Particulars: P. falciparum 3D7 proliferation; at 28.7 µM (top of the series). Summed up: as §1
Assay [14] can be described thus: qHTS profiling for inhibitors of Plasmodium falciparum (DD2) proliferation (AID 743323). The following applies: lower = more inhibition; at 28.7 µM (top of the series). The essentials:
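Parasite proliferation measured via DNA-dye fluorescence, as uninfected erythrocytes lack DNA. Cultures at 0.3% parasitemia and 2.5% hematocrit incubated 72 h with compound; signal scaled between vehicle and 0.29 uM artemisinin wells.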

Assay [15] can be described thus: qHTS profiling for inhibitors of Plasmodium falciparum (HB3) proliferation (AID 743324; active means well fitted curve in the direction sought with a large enough effect; an effect the other way counts as inactive or inconclusive;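 further: 100% = DMSO vehicle wells and 0% = artemisinin-treated control wells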). Particulars: Plasmodium falciparum HB3 blood-stage proliferation; at 28.7 µM (top of the series). The essentials: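 P. falciparum HB3 grown in erythrocytes (0.3% parasitemia, 2.5% hematocrit final) with compound for 72 h at 37 C, 5% CO2. Parasite DNA detected by SYBR Green after saponin/triton lysis overnight; normalized to 0.29 uM artemisinin and DMSO.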

The nature of assay [16]: Identifying Small Molecule Inhibitors of Pancreatic Cancer Stem Cells (SN12C, Spheroid) (AID 1259360; active means well fitted curve in the direction sought with a large enough effect; an effect the other way counts as inactive or inconclusive;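 further: 100% = DMSO-treated cells and 0% = wells without cells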). Particulars: Potency: SN12C spheroid viability. Summed up: (§3)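 Monolayer and spheroid cultures are compared. Spheroids form over 14 days in stem cell medium on hydrogel-coated low-attachment plates, then are exposed to compound for 48 h before CellTiter-Glo luminescence.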

Assay [17] can be described thus: Identifying Small Molecule Inhibitors of Pancreatic Cancer Stem Cells (Panc1, Spheroid) (AID 1259359; active means well fitted curve in the direction sought with a large enough effect; an effect the other way counts as inactive or inconclusive;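 further: potency means the concentration at half of the fitted maximal effect; compound exposure lasted 48 h before reading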). Particulars: Panc1 spheroid cancer stem cell viability. Summed up:
as §3

Consider `O=C(NOCC(O)CO)c1cc(Br)c(F)c(F)c1Nc1ccc(I)cc1F` (centres undefined), for which the parasite growth, % of DMSO control in [1] was 89.4%. The same compound registered a parasite growth remaining, % of DMSO control (lower = more inhibition) in assay [2] of 87.4%. In assay [3], the parasite growth, % of control (lower = inhibition) turned out to be 100%. The growth, % of control in [4] was found to be 77.4%. Besides, the cell viability, % of control (lower = more cytotoxic) in assay [5] stood at 1.76%. Further, the Potency entry in assay [6] and in assay [7] was “inactive” throughout.
`O=C(O)C=Cc1ccc(O)c(O)c1` had a parasite growth, % of DMSO control in assay [1] of 53.1%. For the same compound, the parasite growth remaining, % of DMSO control (lower = more inhibition) in assay [2] stood at 82.5%. Also, the growth, % of control in assay [4] came to 64.3%. Besides, in assay [5], the cell viability, % of control (lower = more cytotoxic) came out at 21.3%. In addition, the Potency result in [7] is “inactive”. The Potency in assay [8] was 8.33 µM (active); in assay [9], 18.7 µM (active); in assay [10], 23.5 µM (active); in assay [11] it was 20.9 µM (active).
Compound `CC(C(=O)O)c1ccc(-c2ccccc2)c(F)c1` (centres undefined) returned a growth, % of control in assay [4] of 96%. Moreover, the cell viability, % of control (lower = more cytotoxic) in [5] was 84.9%. For the same compound, the Potency in assay [6] is 16.6 µM (active); in [8] it was 18.7 µM (active); in [11], 11.8 µM (active). Further, the Potency entry in [10] was “inactive”. Moreover, in [12], the call was inactive.
`CC#CCn1c(N2CCC[C@@H](N)C2)nc2c1c(=O)n(Cc1nc(C)c3ccccc3n1)c(=O)n2C` yielded a parasite growth, % of DMSO control in [1] of 58%. Further, the parasite growth remaining, % of DMSO control (lower = more inhibition) in assay [2] came out at 22.5%. The parasite growth, % of control (lower = inhibition) in assay [3] was 22.9%. Besides, the cell viability, % of control (lower = more cytotoxic) in assay [5] came to 159%. Moreover, the Potency result in assay [6] and in [7] was “inactive” throughout. For the same compound, the Potency in [9] was 26.4 µM (active).
The compound `O=c1cc(-c2cccc3c2Sc2ccccc2S3)oc(N2CCOCC2)c1` gave a parasite growth, % of DMSO control in [1] of 64.9%. Besides, in assay [2], the parasite growth remaining, % of DMSO control (lower = more inhibition) came to 90.2%. Further, in assay [3], the parasite growth, % of control (lower = inhibition) stood at 61.1%. The growth, % of control in assay [4] is 39.5%. For the same compound, in assay [5], the cell viability, % of control (lower = more cytotoxic) is 22.3%. Also, the Potency entry in assay [6] and in assay [7] was “inactive” each time.
Turning to `Clc1ccc(-c2nc3sccn3c2C=NOCc2ccc(Cl)c(Cl)c2)cc1`, the remaining parasite growth % (stronger effect = lower value) in [13] was determined as 110%. Further, in [14], the activity, percent of control stood at 101%. Besides, in assay [15], the remaining proliferation (% of control), lower = more inhibition stood at 103%. Besides, the parasite growth, % of DMSO control in assay [1] worked out at 30.7%. In addition, the parasite growth remaining, % of DMSO control (lower = more inhibition) in assay [2] was found to be 51.5%. The parasite growth, % of control (lower = inhibition) in [3] amounted to 122%. In assay [5], the cell viability, % of control (lower = more cytotoxic) was determined as 111%. Besides, the Potency result in [6], in assay [7], in [10] and in [16] was “inactive” throughout.
Take `O=C(O)[C@H]1O[C@H](Oc2cc3oc(-c4ccccc4)cc(=O)c3c(O)c2O)[C@H](O)[C@@H](O)[C@H]1O`: in assay [1], the parasite growth, % of DMSO control was 69.9%. For the same compound, in assay [2], the parasite growth remaining, % of DMSO control (lower = more inhibition) worked out at 89%. Besides, in assay [3], the parasite growth, % of control (lower = inhibition) is 57.6%. The growth, % of control in [4] was determined as 96.3%. Also, the cell viability, % of control (lower = more cytotoxic) in [5] was found to be 46.5%. In addition, the Potency entry in assay [6] and in assay [7] was “inactive” each time. The Potency in [11] was 18.7 µM (active).
In the case of `O=C(O)CCC1CCC(c2cc(F)ccc2F)(S(=O)(=O)c2ccc(Cl)cc2)CC1` (centres undefined), in [13], the remaining parasite growth % (stronger effect = lower value) was 23.3%. Moreover, the activity, percent of control in [14] was determined as 74.5%. Also, the remaining proliferation (% of control), lower = more inhibition in assay [15] worked out at 56.3%. In assay [1], this compound gave a parasite growth, % of DMSO control of 66.9%. Moreover, in assay [2], the parasite growth remaining, % of DMSO control (lower = more inhibition) was determined as 93.8%. Also, in [3], the parasite growth, % of control (lower = inhibition) was found to be 51.1%. Also, the growth, % of control in assay [4] is 82.6%. In addition, the cell viability, % of control (lower = more cytotoxic) in assay [5] came out at 8.09%. Besides, the Potency result in assay [6] and in assay [7] was “inactive” throughout. Besides, the values for the Potency in assay [11] and in assay [17] were 11.8 µM (active) and 3.32 µM (active), respectively.
In the case of `C[C@H]1[C@H](NC(=O)C(=NOC(C)(C)C(=O)O)c2csc(N)n2)C(=O)N1S(=O)(=O)O`, the growth, % of control in assay [4] came out at 102%. In addition, the cell viability, % of control (lower = more cytotoxic) in [5] was determined as 120%. Moreover, the Potency entry in assay [6], in [7], in assay [9] and in [10] was “inactive” in each case.
